Results published in the supplement of paper PMC9135407.
“And” between values parts separate entries of the source, which are not always exact repeats. Equal entries are not always repeated. Structures can show the parent of a compound that is named as a salt. The campaign covered roughly 5,800 compounds. About 620 (11%) showed activity. Many of the other results were omitted from the sample, so actives are more common in it than they were. A number with no mark means an inactive call.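 How the source made its calls: active = score above a cut-off or among the top three wells of a plate; in these data no inactive exceeds 0.85.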

Tested on: primary human hepatic stellate cells (donor 1)
Assay: scaled lipid accumulation score (0 = DMSO-like, 1 = nortriptyline-like); higher = stronger HSC inactivation (lipid re-accumulation), active = hit call of the paper
Conditions: 48 h
[1] = library stock concentration: 10 mM
[2] = library stock concentration: 1 mM
[3] = library stock concentration: 3.33 mM
[4] = library stock concentration: 80 uM
[5] = library stock concentration: 400 uM
[6] = library stock concentration: 2 mM

CCCOc1ccc(C(=O)OCCN(CC)CC)cc1N [Proxymetacaine] was tested, and the “scaled lipid accumulation score” value [1] was 0.166.

With CCCOc1ccc(C(=O)OCCN(CC)CC)cc1N [Proparacaine hydrochloride] the “scaled lipid accumulation score” value was ≤ 0 and the “scaled lipid accumulation score” value (library stock concentration: 6 mM) was ≤ 0.

With COc1ccc2cc(C(C#N)OC(=O)CC3OC3c3ccccc3)ccc2c1 (stereo unspecified) the “scaled lipid accumulation score” value [2] was 0.017.

With C[N+](C)(C)[C@@H](Cc1c[nH]c(=S)[nH]1)C(=O)[O-] [Ergothioneine] the “scaled lipid accumulation score” value (library stock concentration: 8.7 mM) was ≤ -0.006.

With CN(C)CCCCC(=O)Nc1ccc(NC(=S)NC(=O)c2ccc(C(C)(C)C)cc2)cc1 [Tenovin-6] [listing 1 of 2 here] the “scaled lipid accumulation score” value [2] was 0.143 and the “scaled lipid accumulation score” value [1] was 0.405.

CC(=O)Nc1ccc(NC(=S)NC(=O)c2ccc(C(C)(C)C)cc2)cc1 [Tenovin-1] was tested, and the “scaled lipid accumulation score” value [2] was ≤ 0.

For CN(C)CCCCC(=O)Nc1ccc(NC(=S)NC(=O)c2ccc(C(C)(C)C)cc2)cc1 [Tenovin-6] [listing 2 of 2 here], the “scaled lipid accumulation score” value [3] was 1.18 (active).

With O=C(O)C=Cc1cc(Br)c(Br)c(Br)c1Br [Casein Kinase II Inhibitor III, TBCA] the “scaled lipid accumulation score” value [3] was ≤ 0.

Cc1cccc(-c2[nH]c(CNc3ccccc3F)nc2-c2ccc3ncnn3c2)n1 was tested, and the “scaled lipid accumulation score” value [4] was ≤ -0.001, the “scaled lipid accumulation score” value [5] was ≤ -0.001 and the “scaled lipid accumulation score” value [6] was ≤ -0.001. The “scaled lipid accumulation score” value [1] was ≤ -0.001.

For CCCCCCCCCCCCCCCCOC[C@@H](O)COP(=O)(O)O [1-Hexadecyl Lysophosphatidic Acid], the “scaled lipid accumulation score” value [2] was ≤ 0.

For Cc1nc(N=Nc2ccc(C(=O)O)cc2)c(COP(=O)(O)O)c(C=O)c1O, the “scaled lipid accumulation score” value [1] was 0.139.

For CCCCCCCCCCCCCCCCCC(=O)NCCS(=O)(=O)O [N-Stearoyl Taurine], the “scaled lipid accumulation score” value [2] was 0.008.

For CNC(=O)c1ccc(C)c(-n2c(C)cc(OCc3ccc(F)cc3F)c(Br)c2=O)c1, the “scaled lipid accumulation score” value [4] was 0.057, the “scaled lipid accumulation score” value [5] was 0.038 and the “scaled lipid accumulation score” value [6] was 0.056. The “scaled lipid accumulation score” value [3] was 0.014 and the “scaled lipid accumulation score” value [1] was ≤ 0 and ≤ -0.001.

With CCN(CCCOc1ccc2c(Nc3cc(CC(=O)Nc4cccc(F)c4)[nH]n3)ncnc2c1)CCOP(=O)(O)O [Barasertib] the “scaled lipid accumulation score” value [4] was 0.022, the “scaled lipid accumulation score” value [5] was ≤ -0.001 and the “scaled lipid accumulation score” value [6] was 0.115. The “scaled lipid accumulation score” value [1] was 0.242.

With CCC=CCC=CCC=CCCCCCCCCCC(=O)O [11(Z),14(Z),17(Z)-Eicosatrienoic Acid] the “scaled lipid accumulation score” value [2] was ≤ 0.

Cc1ccc(Sc2ccccc2N2CCNCC2)c(C)c1 was tested, and the “scaled lipid accumulation score” value [3] was 0.769 and the “scaled lipid accumulation score” value [1] was 0.102.

In the case of O=S(=O)(c1ccccc1)c1cnc2c(N3CCNCC3)cccc2c1 [listing 1 of 2 here], the “scaled lipid accumulation score” value [3] is reported as 0.285.

With O=S(=O)(c1ccccc1)c1cnc2c(N3CCNCC3)cccc2c1 [listing 2 of 2 here] the “scaled lipid accumulation score” value [1] was 0.994 (active).

With CCCCCCC[C@H](O)/C=C/[C@@H]1[C@@H](C/C=C\CCCC(=O)O)[C@@H](O)C[C@H]1O [20-ethyl Prostaglandin F2.alpha.] the “scaled lipid accumulation score” value [2] was ≤ 0.

For NC(=O)Nc1cc(-c2cccc(F)c2)sc1C(=O)N[C@H]1CCCNC1 [listing 1 of 2 here], the “scaled lipid accumulation score” value [3] was 0.879 (active).

For NC(=O)Nc1cc(-c2cccc(F)c2)sc1C(=O)N[C@H]1CCCNC1 [listing 2 of 2 here], the “scaled lipid accumulation score” value [4] was ≤ 0, the “scaled lipid accumulation score” value [5] was 0.06 and ≤ -0.005 and the “scaled lipid accumulation score” value [6] was 0.23 and 0.444. For the same compound, the “scaled lipid accumulation score” value [1] was 0.559 and 0.276.

With NC(=O)Nc1cc(-c2ccccc2)sc1C(N)=O [IKK-2 Inhibitor XI] the “scaled lipid accumulation score” value [3] was ≤ 0.

With CNCC(O)c1ccc(O)c(O)c1 (racemic) [(+/-)-Epinephrine hydrochloride] the “scaled lipid accumulation score” value [1] was ≤ 0.

CCCCC[C@H](O)CC[C@@H]1[C@@H](C/C=C\CCCC(=O)O)[C@@H](O)C[C@H]1O [13,14-dihydro Prostaglandin F2.alpha.] was tested, and the “scaled lipid accumulation score” value [2] was ≤ 0.

In the case of CCCCC[C@H](O)/C=C/[C@@H]1[C@@H](CCCCCCC(=O)O)[C@@H](O)C[C@H]1O [Prostaglandin F1.alpha.], the “scaled lipid accumulation score” value [2] is reported as ≤ 0.

In the case of O=P(O)(O)OC1[C@@H](O)[C@H](O)C(O)[C@H](O)[C@@H]1O (stereo partly drawn) [D-myo-Inositol-3-phosphate (sodium salt)], the “scaled lipid accumulation score” value [2] is reported as 0.009.

In the case of Cc1nc(N)sc1-c1ccnc(Nc2ccc(N3CCOCC3)cc2)n1 [listing 1 of 3 here], the “scaled lipid accumulation score” value [1] is reported as 1.02 (active).

For Fc1cc(-c2ccnc(Nc3ccc(-n4cnc(N5CCOCC5)n4)cc3)n2)cc(N2CCOCC2)c1, the “scaled lipid accumulation score” value [4] was 0.394, the “scaled lipid accumulation score” value [5] was 0.734 and the “scaled lipid accumulation score” value [6] was 0.178. For the same compound, the “scaled lipid accumulation score” value [1] was 0.442.

With Cc1nc(N)sc1-c1ccnc(Nc2ccc(N3CCOCC3)cc2)n1 [listing 2 of 3 here] the “scaled lipid accumulation score” value [5] was ≤ -0.005, the “scaled lipid accumulation score” value [6] was ≤ -0.005 and the “scaled lipid accumulation score” value [3] was ≤ 0.

With Cc1nc(N)sc1-c1ccnc(Nc2ccc(N3CCOCC3)cc2)n1 [listing 3 of 3 here] the “scaled lipid accumulation score” value [1] was 1.07 (active).

In the case of Cc1ncc(-c2ccnc(Nc3ccc(S(C)(=O)=O)cc3)n2)n1C(C)C, the “scaled lipid accumulation score” value [4] is reported as 0.708, the “scaled lipid accumulation score” value [5] is reported as 0.763 and the “scaled lipid accumulation score” value [6] is reported as 0.527. The “scaled lipid accumulation score” value [3] was 0.078 and the “scaled lipid accumulation score” value [1] was 0.329 and 0.334.
